# Bioassay records: PubChem, National Center for Advancing Translational Sciences (NCATS)
# DT40 TDP1 CPT = qHTS for Inhibitors of human tyrosyl-DNA phosphodiesterase 1 (TDP1): qHTS in cells in presence of CPT; chicken DT40 Tdp1-/-;hTDP1 cells + 20 nM CPT, ATP luminescence, 48 h; Potency, µM (top dose mostly 46.2 µM), for the others: at the top dose activity change, negative = growth inhibition, most hits filed as inhibitors; 12% of 420,000 active; also: potency is read from the fitted curve at half-maximal effect; nearly all actives have a fitted effect of over 55% in size
#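 Chicken DT40 Tdp1-/- cells complemented with human TDP1, 400 cells/well, exposed to compounds plus 20 nM camptothecin for at least 48 h at 37 C; viability read as ATP content by CellTiter-Glo luminescence.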
# IL-1B inflam inh = qHTS for Inhibitors of Inflammasome Signaling: IL-1-beta AlphaLISA Primary Screen; THP-1 LPS/ATP IL-1B secretion, AlphaLISA, 16 h; stronger effect = lower value; activity change, % at 57.5 µM; 4.7% of 360,000 active; AID 743279, 2014; in the data active = activity change below about -50%; inconclusive = mostly about -30% to -49%
#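 THP-1 cells pretreated 1 hr with compounds (up to 57.5 uM final), then stimulated with LPS (250 ng/mL final) plus ATP (1.25 mM final); secreted IL-1B measured by AlphaLISA after 16 hr, decreased signal indicating inhibition.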
# DT40 TDP1 no CPT = qHTS for Inhibitors of human tyrosyl-DNA phosphodiesterase 1 (TDP1): qHTS in cells in absence of CPT; 15% of 420,000 active; DT40 Tdp1-/- hTDP1 cells, no CPT, ATP luminescence, 48 h; Potency, µM (top dose mostly 46.2 µM), for inactives: at the highest dose activity change, negative = growth inhibition, actives largely listed as inhibitors; also: potency is read from the fitted curve at half-maximal effect; nearly all actives have a fitted effect of over 55% in size
#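 Camptothecin absent (DMSO only). Human TDP1-complemented DT40 knockout cells, 400 cells/well, 37 °C for minimum 48 hr; ATP measured via CellTiter-Glo, 30 min dark incubation, luminescence.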
# Gal4-VP16 FLuc = VP16 counterscreen qHTS for inhibitors of ROR gamma transcriptional activity; Drosophila S2 Gal4-VP16 UAS-luciferase, luminescence, 20 h; Potency, µM (doses to about 53.6 µM), for the others: at the top dose activity, negative = inhibition, hits mostly inhibitors; 3.5% of 310,000 active;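 also: Gal4-VP16 expression switched on by copper sulfate through the metallothionein promoter; potency is read from the fitted curve at half-maximal effect; nearly all actives have a fitted effect of over 50% in size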
# RORg inh = qHTS for inhibitors of ROR gamma transcriptional activity. Nuclear receptor ROR-gamma (Mus musculus), P51450. Drosophila S2 Gal4-RORgamma UAS-luciferase reporter, 20 h. Potency, µM (doses to about 53.6 µM), without a hit: at the top dose activity change, negative = inhibition, most hits filed as inhibitors. 5.4% of 310,000 active. AID 2551, 2010; also: potency is read from the fitted curve at half-maximal effect; nearly all actives have a fitted effect of over 60% in size
# Target sequence (P51450 whole entry, looked up, the tested form may be a part): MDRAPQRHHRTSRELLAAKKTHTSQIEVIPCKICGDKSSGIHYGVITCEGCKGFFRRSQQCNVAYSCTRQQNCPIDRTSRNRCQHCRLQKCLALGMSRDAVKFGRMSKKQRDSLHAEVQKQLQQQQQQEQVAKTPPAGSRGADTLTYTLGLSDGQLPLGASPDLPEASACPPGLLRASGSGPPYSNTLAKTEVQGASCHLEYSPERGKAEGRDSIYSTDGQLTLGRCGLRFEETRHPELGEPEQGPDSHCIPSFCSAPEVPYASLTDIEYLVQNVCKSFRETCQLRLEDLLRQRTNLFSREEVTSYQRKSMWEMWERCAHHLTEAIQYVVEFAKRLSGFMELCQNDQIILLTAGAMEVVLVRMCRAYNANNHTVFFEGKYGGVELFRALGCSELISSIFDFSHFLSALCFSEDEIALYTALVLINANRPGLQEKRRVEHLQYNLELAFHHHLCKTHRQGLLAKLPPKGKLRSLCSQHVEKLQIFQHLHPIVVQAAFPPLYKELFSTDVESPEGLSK
#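 Compounds are pin-transferred onto Drosophila Schneider cells expressing a copper-inducible Gal4–ROR gamma transactivation domain fusion. After 1 hr, copper sulfate is added to 700 uM final; luciferase is read 20 hr later.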
# LDHA block = qHTS assay for inhibitors of human lactate dehydrogenase. L-lactate dehydrogenase A chain (Homo sapiens), P00338. purified LDHA, NADH/diaphorase-resazurin fluorescence; stronger effect = lower value. activity change, % (values are at about 110 or 230 µM). 0.15% of 480,000 active; in the data active = activity change below about -30%; inconclusive = mostly about -25% to -30%;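 also: plate controls were DMSO wells for no effect and wells without enzyme for full effect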
#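 Human LDH5 (2 nM) was incubated with 0.06 mM NADH and 0.2 mM pyruvate for 5 min at room temperature in Tris pH 7.4. Remaining NADH was coupled through diaphorase/resazurin, and resorufin fluorescence was read at 0 and 20 min.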
# The depositor's hits bear a star; ? = inconclusive; / = not tested or not shown. Sampled rows, rich in hits. Any-hit rate of the full collection: about 18%. Unless noted, calls follow the shape of the dose curve; as a rule, active = well fitted curve in the direction sought with a large enough effect; inconclusive = small, poorly fitted or top-dose-only effect, or another doubt; inactive = no such curve, though single readings can be large; an effect the other way counts as inactive or inconclusive. Unless noted, % is scaled to controls: 0 for no effect and ±100 for the full control effect.
SMILES,DT40 TDP1 CPT,IL-1B inflam inh,DT40 TDP1 no CPT,Gal4-VP16 FLuc,RORg inh,LDHA block
CONC(=O)COc1ccc(C(C)(C)C)cc1,/,/,/,/,/,11
CC(C)C(=O)NC(C)c1ccc(Cl)cc1Cl (stereo unspecified),/,/,/,/,/,1
CCn1nc(C(=O)OCc2ccc(C(C)(C)C)cc2)c2ccccc2c1=O,/,/,/,/,/,12
OCCOCCn1c(CCNc2nc(-c3ccc(Cl)cc3)cs2)nc2cc(Cl)c(Cl)cc21,?,-16,?,/,/,1
CC1(C)CC(=O)CC2(C1)NCC(c1ccccc1)c1c2[nH]c2ccccc12 (stereo unspecified),?,-69*,?,11%,45%,-6
COC(=O)c1ccccc1NC(=O)c1ccccc1N(C)S(=O)(=O)c1ccccc1,26%,3,-18%,-4%,24%,-2
O=S(=O)(CCN1CCN(C(c2ccccc2)c2ccccc2)CC1)C(F)(F)F,7.3µM*,-18,18µM*,16µM*,?,0
CCCN(C(=O)Cn1c(=O)oc2cc(Cl)ccc21)c1ccc(C(C)C)cc1,21µM*,/,?,/,/,3
CC(C)C[C@@H](CSc1ccc(Br)cc1)N1CCN(CC(C)C)CCC1=O,23µM*,?,16µM*,25%,?,0
Cc1cc(-c2csc(N)n2)c(C)n1Cc1ccco1,-1%,12,1%,-2%,-7%,2
CNC12CC3CC(CC(C3)C1)C2,/,/,/,/,/,2
COc1ccc(CC(N)c2csc(Nc3ccc(S(C)(=O)=O)cc3)n2)cc1 (stereo unspecified),?,-14,23µM*,/,/,-5
O=C1[C@H](Cc2ccccc2)NCCCC[C@@H](c2ccc(Cl)cc2)N1Cc1ccccc1,18µM*,-53*,13µM*,/,/,1
NC(c1csc(NC(=O)Nc2cccc(Cl)c2)n1)c1ccccc1Cl (stereo unspecified),?,-107*,?,/,/,-13
Cc1cc(=O)oc2cc(OCC(=O)N/N=C/c3cc([N+](=O)[O-])ccc3O)ccc12,?,0,?,2.2µM*,1.3µM*,6
CCOC(=O)c1cnc(Nc2ccccc2C)c2ccccc12,/,/,/,/,/,4
CCN(C(=O)Cn1cnc2onc(-c3ccc(F)cc3)c2c1=O)c1cc(C)ccc1C,13µM*,/,21µM*,/,/,1
COc1ccc(-c2nnc(SCCS(=O)(=O)c3ccc(Cl)cc3)o2)cc1OC,/,/,/,/,/,5
O=C(Nc1ccc(F)c(F)c1)C1CCN(c2nc3ccccc3o2)CC1,/,/,/,/,/,-2
O=C(CSc1cn(CC(=O)N2CCCCCC2)c2ccccc12)Nc1ccccc1F,?,/,?,/,/,-15
COc1ccccc1CC(=O)Oc1ccc2c(c1)OCO2,/,/,/,/,/,-8
C/C(CC1CC(C)OC1=O)=N\NC(N)=S (stereo unspecified),-11%,22,15%,?,8.9µM*,-2
Cc1ccn2c(C(=O)NN=C3CCN(C)CC3)c(C)nc2c1,29%,2,-23%,-22%,4%,4
O=C(CCCc1nc(-c2ccc(Cl)cc2)no1)NC1CCCC1,8.2µM*,-6,8.2µM*,-7%,-3%,-6
Cc1cc2nc(-c3ccc[nH]c3=O)n(Cc3ccc(F)cc3)c2cc1C,-13%,-21,-21%,-11%,9%,3
CC(C)(C)OC(=O)NCCCCCNC(=O)c1[nH]cnc1C(=O)N[C@@H](CCCCNC(=O)OC(C)(C)C)C(=O)OC(C)(C)C,16µM*,-21,16µM*,?,?,8
